Experimental data as given in ChEMBL document CHEMBL4513216, “Probing the Open Global Health Chemical Diversity Library for Multistage-Active Starting Points for Next-Generation Antimalarials” (ACS Infect Dis, 2020).
Out of some 69,000 compounds screened, about 8,600 (12%) showed an effect of 50% or more. Many of the other results were omitted from the sample, so strong results are more common in it than they were.

Test system: Plasmodium berghei
Assay: Screen against P. berghei liver stage (PbLuc), transformed with Luciferase, at 10uM
Assay type: functional, HepG2
Settings: tested at 10 uM

Q: With `COc1ccc(-c2nc(CN3CC(n4cccn4)C3)no2)cc1` as the compound, how does the INHIBITION read?
A: 25.8%

Q: How did the INHIBITION turn out when `CCOCc1nn(C)c2c1CN(Cc1cccs1)CC2` was run?
A: 32.1%

Q: `COc1ccc(C2CCCCCN2CCCNS(C)(=O)=O)cc1` (stereo not given) was tested. Which INHIBITION did it give?
A: 0.914%

Q: How did the INHIBITION turn out when `CN(C)c1cc(CNC(=O)C2COc3ccccc3O2)ccn1` (stereo not given) was run?
A: 2.45%

Q: With `CCCNC(=O)CNc1ccc2c(c1)N(C(=O)OC(C)(C)C)CCC2` as the compound, how does the INHIBITION read?
A: 87.2%

Q: `O=C(c1cscn1)N1CC[C@@H]2[C@@H]1CCN2C1CCOCC1` was tested. Which INHIBITION did it give?
A: -23.1%

Q: With `Cc1nn(-c2ncccn2)c2c1C(c1cnn(C)c1C)SCC(=O)N2` (stereo not given) as the compound, how does the INHIBITION read?
A: 27.6%

Q: Which INHIBITION does the source give for `COc1ncc(NC(=O)c2ccco2)c(OC)n1` here?
A: 36.6%

Q: `O=C(C1CCOCC1)N1CCO[C@H]2[C@H](OCc3ccncc3)CC[C@@H]21` was tested. Which INHIBITION did it give?
A: 14.1%

Q: With `Cc1cnn(CCNCC(O)COc2ccc(Cl)cc2)c1` (stereo not given) as the compound, how does the INHIBITION read?
A: 45.8%

Q: Which INHIBITION does the source give for `N#Cc1ccccc1N1CCCN(CC(=O)Nc2ccc(Cl)cn2)CC1` here?
A: 37.7%

Q: Which INHIBITION does the source give for `COc1ccccc1OCCNC(=O)CN1CCN(C)CC1C` (stereo not given) here?
A: 16.657%

Q: Which INHIBITION does the source give for `CC(=O)N1CCCN(C(=O)c2cnn(-c3ccccc3Cl)c2)CC1` here?
A: 47%

Q: `Cc1nn(CCC(=O)NC2CCS(=O)(=O)C2)c(C)c1Br` (stereo not given) was tested. Which INHIBITION did it give?
A: -8%

Q: `CCS(=O)(=O)N[C@H]1CN(CC(C)(C)N2CCOCC2)C[C@@H]1C1CC1` was tested. Which INHIBITION did it give?
A: 18.5%

Q: How did the INHIBITION turn out when `CCc1csc(CNc2nc3c(s2)c(C)nn3C)n1` was run?
A: 65.7%

Q: How did the INHIBITION turn out when `Cc1ccc(CN2CCc3nnc(CN4CCCC4=O)n3CC2)s1` was run?
A: 37.1%

Q: How did the INHIBITION turn out when `Cn1cc(-c2cnc(-c3ccnn3C)nc2)cc1C(=O)N1CCCC1` was run?
A: -4.26%

Q: Which INHIBITION does the source give for `Cn1ccnc1CN1CCC2(CC1)CN(Cc1ccccc1)C(=O)CO2` here?
A: 33%

Q: Which INHIBITION does the source give for `Cc1ccc(NC2CCN(C(=O)c3ccsc3)CC2)nn1` here?
A: 31.8%

Q: How did the INHIBITION turn out when `CCCn1ncc(C(=O)N(C)Cc2cc(C3CC3)[nH]n2)c1C` was run?
A: 40.6%

Q: With `Cc1cnc(N2CC[C@@H]3CN(Cc4ccncc4)CCO[C@@H]3C2)nc1` as the compound, how does the INHIBITION read?
A: -15.3%

Q: Which INHIBITION does the source give for `CN1CCN(Cc2nnc(C3CCN(CC4CC4)CC3)n2C)CC1` here?
A: -17%

Q: For `CC(C)(C)n1ncc(C(=O)NCCCC(N)=O)c1C(F)(F)F`, which INHIBITION is on record?
A: 26.9%

Q: How did the INHIBITION turn out when `N#Cc1cccnc1NCc1cccnc1N1CCC(C(N)=O)CC1` was run?
A: -0.182%

Q: How did the INHIBITION turn out when `O=C(Cc1csc(-c2ccccc2F)n1)NCc1ccc(C(=O)O)cc1` was run?
A: 2.61%

Q: With `Cn1cccc1C(=O)NCc1cn2c(n1)CN(CC1CCOCC1)CC2` as the compound, how does the INHIBITION read?
A: -4.88%

Q: Which INHIBITION does the source give for `COC(=O)c1ccc(C(=O)N2CCCC(Nc3ccc(F)cc3)C2)cc1` (stereo not given) here?
A: -6.88%

Q: With `Cn1nc(C2CCCN(Cc3cc(F)ccc3F)C2)c2nccnc21` (stereo not given) as the compound, how does the INHIBITION read?
A: 40%

Q: How did the INHIBITION turn out when `Cc1cc(C2CCCN(CC(=O)Nc3nc4c(s3)CCC4)C2)n[nH]1` (stereo not given) was run?
A: 75.8%

Q: `Cc1cc(C(=O)N2CCCN(Cc3nccn3C)CC2)no1` was tested. Which INHIBITION did it give?
A: 22.3%

Q: For `COCCN1CC2(CCCN(C(=O)NCCc3cccs3)C2)CCC1=O` (stereo not given), which INHIBITION is on record?
A: 56.5%

Q: `CN(CC(=O)N1CCCC1c1ccccn1)Cc1ccccc1` (stereo not given) was tested. Which INHIBITION did it give?
A: 26.6%

Q: With `Cn1cccc1C(=O)N1CCC2(CCCN(CC3CCC3)C2=O)C1` (stereo not given) as the compound, how does the INHIBITION read?
A: 53.6%

Q: With `COc1ncccc1C(=O)N1CC[C@H]2C[C@H](c3ccncn3)O[C@@H]2C1` as the compound, how does the INHIBITION read?
A: 52%

Q: For `CC(=O)Nc1nc(C2CCN(C(C)=O)CC2)cs1`, which INHIBITION is on record?
A: 27.9%

Q: Which INHIBITION does the source give for `CC(C)NC(=O)N1CCN(CC2CC2)CC2(CC(=O)N(C)C2)C1` (stereo not given) here?
A: 79.5%

Q: How did the INHIBITION turn out when `Nc1nccnc1C1CN(C(=O)c2cnc(C3CC3)nc2)CCO1` (stereo not given) was run?
A: 26.8%

Q: With `CNC(=O)c1cc2c(nc1NCC(C)C)CCN(CCOC)CC2` as the compound, how does the INHIBITION read?
A: 21.1%

Q: For `CSc1[nH]nc(NC(=O)c2ccccc2)c1C#N`, which INHIBITION is on record?
A: 23.1%

Q: For `Cc1ncsc1C(=O)N1CCN(CCC(C)C)CC1`, which INHIBITION is on record?
A: 53.7%

Q: How did the INHIBITION turn out when `Cc1occc1C(=O)N1CCC(C(O)c2ccc(F)cc2)CC1` (stereo not given) was run?
A: -85.6%

Q: `CCN1CCc2c(sc3c2C(=O)NC(C=Cc2ccco2)N3)C1` (stereo not given) was tested. Which INHIBITION did it give?
A: 49.9%

Q: With `Cc1nc(-c2noc3ccc(C(=O)NCCN(C)C)cc23)co1` as the compound, how does the INHIBITION read?
A: 8.31%

Q: For `CNc1cc(C)nc(C2CCN(CCO)CC2)n1`, which INHIBITION is on record?
A: -2.09%

Q: How did the INHIBITION turn out when `CCC1c2ccsc2CCN1C(=O)NCc1cc(C)on1` (stereo not given) was run?
A: 11.915%

Q: How did the INHIBITION turn out when `COc1cc(C)ccc1S(=O)(=O)N[C@H]1CN(C(C)=O)C[C@@H]1C1CC1` was run?
A: 55.2%

Q: `CCS(=O)(=O)N1Cc2ncn(CC3CC3)c2C(COCC2CC2)C1` (stereo not given) was tested. Which INHIBITION did it give?
A: 9.51%

Q: For `CCc1cccc(N2CCC(NC(=O)c3cc[nH]n3)CC2)c1`, which INHIBITION is on record?
A: 77.3%

Q: How did the INHIBITION turn out when `c1ccc(OC2C[C@@H]3CN(Cc4cnccn4)C[C@@H]3C2)cc1` (stereo not given in full) was run?
A: -15.3%

Q: `CNC(=O)[C@H]1C[C@H]2CN(C(=O)NCCc3ccccc3)C[C@@H]1O2` was tested. Which INHIBITION did it give?
A: 19.5%

Q: How did the INHIBITION turn out when `CN(C)C(c1ccccn1)C1CCC(CNC(=O)C2CC2)CC1` (stereo not given) was run?
A: -103%

Q: Which INHIBITION does the source give for `O=C(c1ccsc1)N1CCc2onc(COc3ccccn3)c2C1` here?
A: 45.8%

Q: With `CCN1CC2(CC1=O)CN(C(=O)C(C)C)CCN(S(C)(=O)=O)C2` (stereo not given) as the compound, how does the INHIBITION read?
A: 46.7%

Q: Which INHIBITION does the source give for `N#Cc1cccc(N2CCCC3(CNCCO3)C2)n1` (stereo not given) here?
A: 51.2%
